Only some compounds are listed: those with a hit (about 17% of all), similar ones and a draw of the others.
ClpP mod = qHTS Assay for Activators of ClpP; ATP-dependent Clp protease proteolytic subunit (Bacillus subtilis (strain 168)), P80244; purified B. subtilis ClpP, FRET peptide cleavage, 20 min; Potency, µM (top dose mostly 57.5 µM); actives 1.9% (n = 340,000); AID 651965, 2013; active means well fitted falling curve with a large enough effect; inconclusive means small, poorly fitted or top-dose-only effect; inactive means no such curve, though single readings can be large or run the other way; further: the source files actives as falling curves though it sought activators and does not explain the sign; nearly all actives have a fitted effect of over 65% in size
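ClpP 10 microg/mL final, pH 8 Tris/KCl buffer with BSA, glycerol, Tween-20; compound pinned in; FRET-FV substrate; RT 20 min; Ex320/Em430; ΔFRET vs ADEP 5.8 microM, DMSO, no enzyme.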
TDP1 cell CPT = DT40-hTDP1 cell growth loss with CPT; Potency, µM (series often up to 46.2 µM), most hits filed as inhibitors; chicken DT40 Tdp1-/-;hTDP1 cells + 20 nM CPT, ATP luminescence, 48 h; actives 12% (n = 420,000); further: nearly all actives have a fitted effect of over 55% in size
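Chicken DT40 Tdp1-/- cells complemented with human TDP1, 400 cells/well, exposed to compounds plus 20 nM camptothecin for at least 48 h at 37 C; viability read as ATP content by CellTiter-Glo luminescence.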
TDP1 inh = TDP1 (human) enzyme inhibition; Q9NUW8; recombinant TDP1, AlphaScreen DNA substrate cleavage; Potency, µM (top dose mostly 130 µM), most hits filed as inhibitors; actives 0.28% (n = 350,000); further: nearly all actives have a fitted effect of over 40% in size
Target sequence (Q9NUW8 whole entry, looked up): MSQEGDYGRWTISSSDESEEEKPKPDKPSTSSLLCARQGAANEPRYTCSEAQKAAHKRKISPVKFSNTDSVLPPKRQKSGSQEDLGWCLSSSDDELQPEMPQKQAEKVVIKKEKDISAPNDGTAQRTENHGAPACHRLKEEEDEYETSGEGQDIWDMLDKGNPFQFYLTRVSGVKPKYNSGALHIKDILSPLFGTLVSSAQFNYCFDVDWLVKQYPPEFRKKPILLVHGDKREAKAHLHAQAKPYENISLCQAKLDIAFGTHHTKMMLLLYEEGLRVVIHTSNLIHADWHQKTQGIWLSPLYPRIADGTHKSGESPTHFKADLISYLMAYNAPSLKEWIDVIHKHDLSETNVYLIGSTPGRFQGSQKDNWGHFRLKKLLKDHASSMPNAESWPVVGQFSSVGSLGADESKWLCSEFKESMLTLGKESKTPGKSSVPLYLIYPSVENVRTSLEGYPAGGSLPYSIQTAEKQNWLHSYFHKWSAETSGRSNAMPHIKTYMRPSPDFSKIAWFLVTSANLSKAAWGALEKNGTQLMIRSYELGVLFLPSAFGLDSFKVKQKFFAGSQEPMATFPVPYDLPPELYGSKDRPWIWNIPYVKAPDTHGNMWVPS
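Compounds were preincubated with Tdp1 (1 nM final) for 15 min at room temperature before substrate (15 nM final) started a 5 min reaction; beads (10 ug/ml final) were then added for 10 min before AlphaScreen detection.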
TDP1 cell noCPT = qHTS for Inhibitors of human tyrosyl-DNA phosphodiesterase 1 (TDP1): qHTS in cells in absence of CPT; DT40 Tdp1-/- hTDP1 cells, no CPT, ATP luminescence, 48 h; Potency, µM (top dose mostly 46.2 µM), actives largely listed as inhibitors; AID 686978, 2013; actives 15% (n = 420,000); further: nearly all actives have a fitted effect of over 55% in size
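Growth of hTDP1-complemented DT40 Tdp1-knockout cells is measured by ATP luminescence after at least 48 hr compound exposure at 37 °C, with DMSO substituting for the 20 nM CPT used in the parallel screen.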
Hits are given with their value; - = inactive; ? = inconclusive; . = not tested or not shown; [ ] = dose if it differs, or a comment. Unless noted, the call rests on the fitted dose curve; in most records, active means well fitted curve in the direction sought with a large enough effect; inconclusive means small, poorly fitted or top-dose-only effect, or another doubt; inactive means no such curve, though single readings can be large; an effect the other way counts as inactive or inconclusive.

SMILES	ClpP mod	TDP1 cell CPT	TDP1 inh	TDP1 cell noCPT
Cc1cccc(C)c1NC(=O)c1oc2ccc3c(c2c1C)C(=O)CC(C)(C)O3	-	16.4µM	-	?
CCOc1ccc(OCCC(=O)N(CCC2=CCCCC2)c2c(N)n(Cc3ccccc3)c(=O)[nH]c2=O)cc1	-	16µM	-	?
O=C(CSc1n[nH]c(-c2ccccc2)n1)Nc1ccccc1O	-	-	-	-
N#C/C(=C\c1cccc(OCC(=O)O)c1)c1nc2ccccc2[nH]1	-	-	-	-
COc1cccc(-c2nc(SCc3ccc(C)cc3)n3[nH]c(=O)cc3n2)c1	-	18µM	-	16µM
NC(=O)c1nsc(C(=O)N(c2cccc(F)c2)C(C(=O)NC2CCCC2)c2ccco2)c1N (stereo unspecified)	.	-	-	?
COc1cc(/C=C/C(=O)c2c(O)cc(C)oc2=O)cc(OC)c1O	28µM	?	-	?
CCC(c1nnnn1C(C)(C)C)N1CCN(C/C=C/c2ccccc2)CC1 (stereo unspecified)	-	?	.	?
CC(=O)N1CCc2c(sc(NC(=O)Cc3ccccc3)c2C(N)=O)C1	-	-	.	-
CCCCn1c(=O)c2oc3ccccc3c2n(Cc2ccc(C)cc2)c1=O	-	-	-	?
CC1CCCCN1C(=O)CSc1nc2ccccc2nc1Cc1ccc(Cl)cc1 (stereo unspecified)	-	18µM	-	?
Cn1c2c(c(=O)n(C)c1=O)C1c3cc(Cl)ccc3OCC1CO2 (stereo unspecified)	-	-	-	-
CCc1nnc(SCC(=O)Nc2ccccc2)n1CC1CCCO1 (stereo unspecified)	-	-	-	-
COc1cccc(Cn2c(=O)c(-c3cccs3)nc3cnc(Nc4ccccc4)nc32)c1	.	-	.	-
Cc1ccc(C)c2sc(N3CCN(C(=O)c4ccco4)CC3)nc12	-	?	-	18µM
CCOC(=O)c1ccc(NC(=O)CSc2ccc(-c3ccccn3)nn2)cc1	-	20.6µM	-	18.4µM
COc1ccc2[nH]c(=O)c(-c3nnn(-c4ccc(Cl)nc4)n3)cc2c1	-	12µM	.	?
COC(=O)CSc1nnc2n1C(C)(C)Cc1ccccc1-2	-	-	-	-
COc1ccc(N(CC(=O)NC2CC3CCC2C3)S(=O)(=O)c2ccc(C)cc2)cc1Cl (stereo unspecified)	-	?	.	23µM
COc1ccccc1N1CCN(C(=O)C2CCCN(S(=O)(=O)c3ccc4c(c3)oc(=O)n4C)C2)CC1 (stereo unspecified)	-	26µM	-	8.2µM
CCC(CO)Nc1ccn2nc(-c3ccccc3)cc2n1 (stereo unspecified)	?	-	.	?
CCc1ccc(NC(=O)COC(=O)/C(=C/c2ccccc2OC)c2ccccc2)cc1	-	-	-	?
CCN(C(=O)CSc1nc(C)nc2sc3c(c12)CCC3)C1CCS(=O)(=O)C1 (stereo unspecified)	.	?	-	21µM
CCN=C1NN=C(c2c[nH]c3ccccc23)CS1	.	-	-	-
C=CCOc1ccc(CN(C)c2ccc(S(=O)(=O)N3CCN(C)CC3)cc2[N+](=O)[O-])cc1	-	?	-	?
SMILES	ClpP mod	TDP1 cell CPT	TDP1 inh	TDP1 cell noCPT
CCc1nc2ccc(C(=O)NC3CCN(Cc4ccccc4)CC3)cn2c1N(C)Cc1cccs1	-	?	.	16µM
Cc1ccc(NC(=O)CSc2nc3ccccc3c3nc(CCn4c(C)nc5ccccc54)nn23)cc1F	-	8.2µM	-	9.2µM
Cc1ccc(-n2c3c(cc(C(=O)NCc4ccco4)c2=O)C(=O)CCC3)cc1	-	-	-	?
Cc1ccc2nc(N(CCCN(C)C)C(=O)c3ccc(S(=O)(=O)N4CCc5ccccc5C4)cc3)sc2c1	-	5.2µM	-	5.8µM
COc1ccccc1-c1cc(NCc2cccc(C)c2)ncn1	.	13µM	.	18µM
CCOCCc1nnc(NC(=O)CCS(=O)(=O)c2ccccc2)s1	.	21µM	-	9.2µM
COc1ccc(OC)c(/C=N/NC(=O)CCc2ccc(O)c(O)c2)c1	8.9µM	21µM	-	?
COc1ccccc1N1CCN(S(=O)(=O)c2c(C)sc3ncn(CC(=O)Nc4ccccc4F)c(=O)c23)CC1	-	-	-	-
COc1ccc(C)cc1NC(=O)Cn1c(=O)oc2cc(S(=O)(=O)N3CCCCCC3)ccc21	-	16.4µM	-	11.6µM
O=C(Cc1ccc(Cl)cc1)N1CCN(c2ccccc2)CC1	-	-	.	-
Cc1ccccc1Nc1c(-c2ccc(Cl)cc2)nc2c(C)cccn12	-	?	-	-
